# Data: PubChem BioAssay (NCATS)
# “And” between values parts separate entries of the source, which are not always exact repeats. Equal entries are not always repeated. Records with an inconclusive call do not appear. The source made the active and inactive calls. Unless noted, the call rests on the fitted dose curve; in most records, active means well fitted curve in the direction sought with a large enough effect; inconclusive means small, poorly fitted or top-dose-only effect, or another doubt; inactive means no such curve, though single readings can be large; an effect the other way counts as inactive or inconclusive.
# Experiments:
# [1] = target: Cytochrome P450 2D6 (Homo sapiens) (UniProt P10635); experiment: Cytochrome P450 family 2 subfamily D member 6 (CYP2D6) small molecule antagonists: luciferase biochemical (cell-free) qHTS assay (AID 1645840; active means well fitted curve in the direction sought with a large enough effect in the repeat runs; an effect the other way counts as inactive or inconclusive; further: nearly all actives have a fitted effect of over 55% in size; further: potency means the concentration at half of the fitted maximal effect)
# Cytochrome P450 2D6 (Homo sapiens), sequence (P10635 whole entry, looked up): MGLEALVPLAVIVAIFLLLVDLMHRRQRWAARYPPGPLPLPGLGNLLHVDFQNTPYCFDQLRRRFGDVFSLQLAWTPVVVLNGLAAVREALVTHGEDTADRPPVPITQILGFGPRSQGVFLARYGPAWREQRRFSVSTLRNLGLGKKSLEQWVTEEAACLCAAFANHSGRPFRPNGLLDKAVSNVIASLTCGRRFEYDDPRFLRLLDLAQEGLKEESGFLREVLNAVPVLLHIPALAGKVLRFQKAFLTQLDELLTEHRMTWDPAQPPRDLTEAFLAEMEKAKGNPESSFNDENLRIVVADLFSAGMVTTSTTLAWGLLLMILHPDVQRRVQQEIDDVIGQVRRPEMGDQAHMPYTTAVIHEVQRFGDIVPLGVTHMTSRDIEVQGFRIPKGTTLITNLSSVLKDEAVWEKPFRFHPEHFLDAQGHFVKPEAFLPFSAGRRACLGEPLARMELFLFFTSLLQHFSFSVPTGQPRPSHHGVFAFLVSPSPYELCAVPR
# Procedure, shortened: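 P450-Glo luminescent screen: recombinant CYP2D6 enzyme–proluciferin substrate mix preincubated with compound 10 min at room temperature, then NADPH regeneration added for 1 h at room temperature. Detection reagent added for 20 min; luciferin light read as relative luminescence units.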
# [2] = target: Cytochrome P450 2C9 (Homo sapiens) (UniProt P11712); experiment: Cytochrome P450 family 2 subfamily C member 9 (CYP2C9) small molecule antagonists: luciferase biochemical (cell-free) qHTS assay (AID 1645842; active means well fitted curve in the direction sought with a large enough effect in the repeat runs; an effect the other way counts as inactive or inconclusive; further: potency means the concentration at half of the fitted maximal effect; nearly all actives have a fitted effect of over 55% in size)
# Cytochrome P450 2C9 (Homo sapiens), sequence (P11712 whole entry, looked up): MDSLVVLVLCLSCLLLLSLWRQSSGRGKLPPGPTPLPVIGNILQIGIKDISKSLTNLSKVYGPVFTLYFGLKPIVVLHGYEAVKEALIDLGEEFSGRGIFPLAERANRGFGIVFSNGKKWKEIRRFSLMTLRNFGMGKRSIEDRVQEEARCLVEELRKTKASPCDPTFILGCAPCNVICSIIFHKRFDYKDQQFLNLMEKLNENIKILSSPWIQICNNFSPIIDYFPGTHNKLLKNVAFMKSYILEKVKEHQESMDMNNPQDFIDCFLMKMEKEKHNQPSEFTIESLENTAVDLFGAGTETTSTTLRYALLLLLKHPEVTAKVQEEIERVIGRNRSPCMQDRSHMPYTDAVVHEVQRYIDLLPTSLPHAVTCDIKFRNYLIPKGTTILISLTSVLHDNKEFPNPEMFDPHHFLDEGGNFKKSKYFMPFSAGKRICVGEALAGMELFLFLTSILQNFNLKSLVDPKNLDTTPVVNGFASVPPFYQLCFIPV
# Procedure, shortened: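 Luminescence, after 20 min with luciferin detection reagent, reflected CYP2C9 turnover during a 1 h NADPH-driven reaction at 37C. Enzyme-substrate mix contained 0.4% bovine serum albumin and was preincubated with compound 10 min at room temperature.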
# [3] = NCATS anti-infectives library activity on the primary C. elegans qHTS viability assay (AID 1745855; calls by dose curve)
# Procedure, shortened: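 Viability is taken from GFP fluorescence of PE254-GFP-FLuc C. elegans imaged by laser cytometry over 7 days. Ten L1 worms per well grow at 21 °C on TOP10 E. coli capsules with titrated compound; levamisole marks toxicity.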
# [4] = Primary qHTS for inhibitors of nuclear receptor binding SET domain protein 2 (NSD2) in an RCH-ACV wild type WT cells (2C) (AID 1645877); further: nearly all actives have a fitted effect of over 70% in size; further: potency means the concentration at half of the fitted maximal effect
# [5] = Primary qHTS for inhibitors of nuclear receptor binding SET domain protein 2 (NSD2) in an isogenic RCH-ACV NSD2 p.E1099K mutant (9B) (AID 1645876); further: nearly all actives have a fitted effect of over 70% in size; further: potency means the concentration at half of the fitted maximal effect
SMILES,Potency [1],Potency [2],Potency [3],Potency [4],Potency [5]
O=C(Nc1cc(C(F)(F)F)ccc1N1CCCCC1)c1ccncc1,8.49 µM (active),2.13 µM (active),inactive,,
O=C(NCC1(c2nc(-c3ccccc3)cs2)CCOCC1)c1cccc(-c2noc(C(F)(F)F)n2)c1,inactive,3.01 µM (active),,25.8 µM (active),
C[C@H](CN(C)C)Oc1nc(Nc2cc3cccc(Cl)c3cn2)cnc1C#N,0.674 µM (active),,,409 nM (active) and 934 nM (active),459 nM (active) and 934 nM (active)
CC#CCn1c(N2CCCC(N)C2)nc2c1c(=O)n(Cc1nc(C)c3ccccc3n1)c(=O)n2C (stereo unspecified),inactive,,,inactive,inactive
CC(C)S(=O)(=O)Nc1ccc(F)c(C(=O)c2c[nH]c3ncc(-c4cccnc4)cc23)c1F,5.35 µM (active),,,4.59 µM (active),4.09 µM (active)
N[C@@H]1c2cccnc2[C@H](OC(=O)N2CCC(n3c(=O)[nH]c4ncccc43)CC2)CC[C@H]1c1cccc(F)c1F,6.74 µM (active),,,inactive,inactive
Cc1nc(-c2cn3c(n2)-c2ccc(-c4cnn(C(C)(C)C(N)=O)c4)cc2OCC3)n(C(C)C)n1,inactive,,,5.8 nM (active) and 33.2 nM (active),7.3 nM (active) and 18.6 nM (active)
CC(C)c1ccc(NC(=O)Cn2cnc3c2c(=O)n(C)c(=O)n3C)cc1,inactive,,,,inactive
O=c1ccc2ccc(OCCCCN3CCN(c4cccc5sccc45)CC3)cc2[nH]1,1.34 µM (active),,,16.3 µM (active),14.5 µM (active)
